In the supplement of paper PMC10849652:
Of roughly 7,900 targets only a part is listed; those with a hit were picked by preference. About 0.6% of all pairs of compound and target were hits. Values without a mark were called inactive.

What was measured:
Test in all cases: log2 fold change, soluble protein after heating vs DMSO (PISA); higher = thermal stabilisation; K562 cells, 10 uM, 30 min; active = over 0.2 and 3.5 SD of the protein, either way, in both replicates (recomputed)
[1] = compound: CN1CCN(CCOc2cc(OC3CCOCC3)c3c(Nc4c(Cl)ccc5c4OCO5)ncnc3c2)CC1 [saracatinib]
How it was run: (§1)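 K562 cells at 2×10^6 cells/mL were treated for 30 min with 10 μM compound, and aliquots were heated for 3 min over 48°C-58°C before pooling. Extraction used PBS with 0.5% NP-40 at 4°C, and soluble protein was the supernatant after 21,000xg for 90 min, measured by TMTpro 16plex LC-MS/MS with channel sums equalised. Thermal stability values, relative to control samples and from duplicates, are log2 fold changes.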

[2] = compound: CN1CCN(c2nc(C3=C(c4c[nH]c5ccccc45)C(=O)NC3=O)c3ccccc3n2)CC1 [sotrastaurin]
How it was run: as §1

[3] = compound: CN1CC[C@H](c2c(O)cc(O)c3c(=O)cc(-c4ccccc4Cl)oc23)[C@H](O)C1 [alvocidib]
How it was run: as §1

[4] = compound: CN1CCc2c(c3ccccc3n2Cc2ccc(C(=O)NO)cc2)C1 [Tubastatin A]
How it was run: as §1

[5] = compound: CNC(=O)C1=CC=CC=C1NC2=NC(=NC=C2Cl)NC3=C(C=C(C=C3)N4CCOCC4)OC
How it was run: as §1

[6] = compound: CNC(=O)c1ccc(Nc2ncc(C(F)(F)F)c(NCc3nccnc3N(C)S(C)(=O)=O)n2)cc1 [defactinib]
How it was run: as §1

[7] = compound: CNCc1ccc(-c2[nH]c3cc(F)cc4c3c2CCNC4=O)cc1 [rucaparib]
How it was run: as §1

[8] = compound: CNc1nc(-c2ccc3c(N)n[nH]c3c2)cc(N2C[C@@H](C(=O)NC3CCCCC3)CC[C@H]2C)n1
How it was run: as §1

[9] = compound: COC(=O)N[C@@H](C)CNc1nccc(-c2cn(C(C)C)nc2-c2cc(Cl)cc(NS(C)(=O)=O)c2F)n1 [encorafenib]
How it was run: as §1

[10] = compound: COC(=O)[C@H](CCSC)NC(=O)C1=C(C=C(C=C1)NC[C@H](CS)N)C2=CC=CC=C2
How it was run: as §1

UniProt Q96P70, sequence (Q96P70 whole entry, looked up): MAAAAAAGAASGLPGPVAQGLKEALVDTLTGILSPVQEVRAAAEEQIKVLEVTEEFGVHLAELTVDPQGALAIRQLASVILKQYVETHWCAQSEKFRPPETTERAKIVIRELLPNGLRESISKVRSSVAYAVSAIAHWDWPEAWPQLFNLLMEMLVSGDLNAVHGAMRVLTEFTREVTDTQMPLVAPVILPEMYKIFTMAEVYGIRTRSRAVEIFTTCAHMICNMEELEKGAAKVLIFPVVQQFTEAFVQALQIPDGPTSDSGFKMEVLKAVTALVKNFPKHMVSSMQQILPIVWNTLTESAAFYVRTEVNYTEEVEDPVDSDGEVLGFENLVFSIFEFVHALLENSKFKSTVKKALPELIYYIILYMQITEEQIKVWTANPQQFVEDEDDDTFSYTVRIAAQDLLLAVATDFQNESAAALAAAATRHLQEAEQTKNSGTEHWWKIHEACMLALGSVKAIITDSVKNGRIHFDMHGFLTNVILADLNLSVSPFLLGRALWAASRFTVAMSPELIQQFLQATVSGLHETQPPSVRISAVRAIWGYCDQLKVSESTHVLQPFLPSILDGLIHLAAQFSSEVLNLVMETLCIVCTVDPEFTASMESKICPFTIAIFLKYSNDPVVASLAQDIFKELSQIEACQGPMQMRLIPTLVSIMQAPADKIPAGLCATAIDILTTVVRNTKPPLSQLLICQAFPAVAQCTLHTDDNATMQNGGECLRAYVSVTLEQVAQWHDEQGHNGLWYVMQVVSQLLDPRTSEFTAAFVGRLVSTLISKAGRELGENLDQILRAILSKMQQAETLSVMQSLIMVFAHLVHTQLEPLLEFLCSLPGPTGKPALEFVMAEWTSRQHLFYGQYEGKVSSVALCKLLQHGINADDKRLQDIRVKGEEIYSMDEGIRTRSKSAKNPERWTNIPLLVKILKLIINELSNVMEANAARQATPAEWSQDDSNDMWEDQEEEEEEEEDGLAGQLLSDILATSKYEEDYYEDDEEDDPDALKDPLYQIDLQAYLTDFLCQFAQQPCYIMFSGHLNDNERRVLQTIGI
UniProt Q9H6V9, sequence (Q9H6V9 whole entry, looked up): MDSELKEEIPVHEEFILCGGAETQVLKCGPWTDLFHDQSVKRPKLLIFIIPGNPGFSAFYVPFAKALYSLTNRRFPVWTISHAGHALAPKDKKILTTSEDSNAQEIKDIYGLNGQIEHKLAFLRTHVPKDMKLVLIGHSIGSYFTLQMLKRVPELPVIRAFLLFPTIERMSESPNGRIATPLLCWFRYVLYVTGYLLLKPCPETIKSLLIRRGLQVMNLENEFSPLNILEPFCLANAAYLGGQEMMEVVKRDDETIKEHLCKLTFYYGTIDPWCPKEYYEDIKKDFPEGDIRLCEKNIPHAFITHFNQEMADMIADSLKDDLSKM
UniProt P13473, sequence (P13473 whole entry, looked up): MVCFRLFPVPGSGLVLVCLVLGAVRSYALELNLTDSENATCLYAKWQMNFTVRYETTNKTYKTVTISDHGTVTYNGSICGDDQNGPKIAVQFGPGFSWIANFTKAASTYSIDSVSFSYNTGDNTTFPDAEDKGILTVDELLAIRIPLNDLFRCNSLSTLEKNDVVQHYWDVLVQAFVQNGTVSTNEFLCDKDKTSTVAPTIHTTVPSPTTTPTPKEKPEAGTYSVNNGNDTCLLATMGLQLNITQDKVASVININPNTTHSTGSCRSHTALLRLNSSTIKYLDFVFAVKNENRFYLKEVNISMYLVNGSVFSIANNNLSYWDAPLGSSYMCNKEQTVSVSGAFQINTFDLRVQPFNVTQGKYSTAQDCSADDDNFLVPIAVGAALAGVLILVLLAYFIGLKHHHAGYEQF
UniProt Q08431, sequence (Q08431 whole entry, looked up): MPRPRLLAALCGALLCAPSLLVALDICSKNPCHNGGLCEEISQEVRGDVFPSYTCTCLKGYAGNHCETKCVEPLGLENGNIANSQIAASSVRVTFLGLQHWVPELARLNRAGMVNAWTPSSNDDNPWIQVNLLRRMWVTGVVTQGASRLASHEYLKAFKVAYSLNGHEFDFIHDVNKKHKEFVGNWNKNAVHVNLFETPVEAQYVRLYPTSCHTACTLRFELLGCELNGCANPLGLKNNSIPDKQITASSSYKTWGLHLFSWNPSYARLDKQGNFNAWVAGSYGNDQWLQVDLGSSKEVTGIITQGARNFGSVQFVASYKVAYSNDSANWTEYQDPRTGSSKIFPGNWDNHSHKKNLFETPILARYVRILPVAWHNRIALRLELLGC
UniProt Q8WV07, sequence (Q8WV07 whole entry, looked up): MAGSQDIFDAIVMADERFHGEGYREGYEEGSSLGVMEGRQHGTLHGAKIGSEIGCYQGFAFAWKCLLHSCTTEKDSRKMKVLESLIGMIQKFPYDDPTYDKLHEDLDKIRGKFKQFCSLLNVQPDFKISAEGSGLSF
UniProt P36507, sequence (P36507 whole entry, looked up): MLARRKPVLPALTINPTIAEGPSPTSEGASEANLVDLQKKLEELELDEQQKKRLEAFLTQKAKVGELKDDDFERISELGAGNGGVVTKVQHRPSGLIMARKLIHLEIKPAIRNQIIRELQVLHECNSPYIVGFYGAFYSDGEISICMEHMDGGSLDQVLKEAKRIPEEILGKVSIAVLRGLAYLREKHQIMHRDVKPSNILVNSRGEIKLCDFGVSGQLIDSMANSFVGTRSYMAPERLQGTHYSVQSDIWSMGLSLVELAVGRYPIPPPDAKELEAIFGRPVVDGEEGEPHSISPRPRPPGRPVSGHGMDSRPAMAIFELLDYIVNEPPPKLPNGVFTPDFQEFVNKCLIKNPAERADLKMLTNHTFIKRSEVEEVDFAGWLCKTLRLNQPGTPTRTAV
UniProt Q9UI26, sequence (Q9UI26 whole entry, looked up): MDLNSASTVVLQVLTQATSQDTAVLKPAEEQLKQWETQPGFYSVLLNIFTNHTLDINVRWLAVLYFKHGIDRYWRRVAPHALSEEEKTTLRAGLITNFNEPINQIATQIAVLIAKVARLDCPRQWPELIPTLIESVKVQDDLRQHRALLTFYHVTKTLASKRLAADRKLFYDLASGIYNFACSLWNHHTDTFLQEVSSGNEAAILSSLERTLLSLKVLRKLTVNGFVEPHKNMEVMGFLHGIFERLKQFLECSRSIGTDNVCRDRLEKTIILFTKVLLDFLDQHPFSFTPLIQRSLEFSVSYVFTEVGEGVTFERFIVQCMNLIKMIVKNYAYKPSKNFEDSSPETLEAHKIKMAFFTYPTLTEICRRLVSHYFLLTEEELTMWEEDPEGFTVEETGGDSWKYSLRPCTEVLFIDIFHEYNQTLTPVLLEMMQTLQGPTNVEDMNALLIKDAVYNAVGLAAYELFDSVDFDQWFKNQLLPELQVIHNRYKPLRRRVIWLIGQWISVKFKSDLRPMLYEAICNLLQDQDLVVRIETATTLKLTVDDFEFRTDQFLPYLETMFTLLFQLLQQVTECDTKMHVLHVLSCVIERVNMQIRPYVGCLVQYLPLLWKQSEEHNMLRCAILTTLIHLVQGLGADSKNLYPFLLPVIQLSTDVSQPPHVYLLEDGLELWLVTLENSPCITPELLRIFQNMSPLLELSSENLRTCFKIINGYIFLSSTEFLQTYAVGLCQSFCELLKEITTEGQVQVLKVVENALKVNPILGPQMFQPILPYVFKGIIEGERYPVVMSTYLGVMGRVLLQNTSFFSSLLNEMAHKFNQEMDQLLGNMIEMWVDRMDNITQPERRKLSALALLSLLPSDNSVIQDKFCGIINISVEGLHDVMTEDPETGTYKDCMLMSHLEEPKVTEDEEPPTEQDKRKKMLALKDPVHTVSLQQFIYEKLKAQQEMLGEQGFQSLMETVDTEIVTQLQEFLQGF
UniProt O15066, sequence (O15066 whole entry, looked up): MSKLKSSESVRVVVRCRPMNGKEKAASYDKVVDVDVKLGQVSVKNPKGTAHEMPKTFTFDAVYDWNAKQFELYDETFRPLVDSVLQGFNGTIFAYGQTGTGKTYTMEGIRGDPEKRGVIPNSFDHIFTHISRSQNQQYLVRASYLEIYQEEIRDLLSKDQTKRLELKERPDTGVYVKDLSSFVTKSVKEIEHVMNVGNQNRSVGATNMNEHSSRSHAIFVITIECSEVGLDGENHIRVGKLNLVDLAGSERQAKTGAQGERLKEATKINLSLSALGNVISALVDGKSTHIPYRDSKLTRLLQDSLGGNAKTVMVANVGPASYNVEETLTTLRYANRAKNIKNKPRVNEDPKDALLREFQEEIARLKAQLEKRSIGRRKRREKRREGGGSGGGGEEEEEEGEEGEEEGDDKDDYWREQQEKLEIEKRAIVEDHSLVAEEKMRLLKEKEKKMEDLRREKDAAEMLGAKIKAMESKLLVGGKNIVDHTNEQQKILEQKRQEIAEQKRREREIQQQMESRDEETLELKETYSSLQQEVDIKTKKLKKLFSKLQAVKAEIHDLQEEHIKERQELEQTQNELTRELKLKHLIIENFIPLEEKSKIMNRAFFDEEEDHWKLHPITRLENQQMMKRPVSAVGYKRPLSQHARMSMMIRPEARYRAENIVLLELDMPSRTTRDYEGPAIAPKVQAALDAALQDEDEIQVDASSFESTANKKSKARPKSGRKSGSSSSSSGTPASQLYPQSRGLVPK
UniProt Q02750, sequence (Q02750 whole entry, looked up): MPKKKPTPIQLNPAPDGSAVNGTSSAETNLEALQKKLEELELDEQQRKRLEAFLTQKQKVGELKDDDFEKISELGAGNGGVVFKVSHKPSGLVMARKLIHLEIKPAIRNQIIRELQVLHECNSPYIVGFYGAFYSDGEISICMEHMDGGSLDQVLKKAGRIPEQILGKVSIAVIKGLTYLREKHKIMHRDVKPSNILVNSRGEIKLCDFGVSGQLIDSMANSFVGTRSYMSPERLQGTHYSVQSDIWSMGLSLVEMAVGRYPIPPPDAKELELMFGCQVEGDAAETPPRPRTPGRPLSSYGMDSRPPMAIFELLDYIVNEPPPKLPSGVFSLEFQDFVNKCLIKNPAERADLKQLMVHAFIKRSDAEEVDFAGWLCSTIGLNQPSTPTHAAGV

Target | log2 fold change [1] | log2 fold change [2] | log2 fold change [3] | log2 fold change [4] | log2 fold change [5] | log2 fold change [6] | log2 fold change [7] | log2 fold change [8] | log2 fold change [9] | log2 fold change [10]
LTO1 (UniProt Q8WV07) | 0.071 | -0.003 | -0.01 | -0.288 | 0.01 | 0.051 | 0.03 | 0.073 | -0.016 | -0.314 (active)
MAP2K2 (UniProt P36507) | 0.012 | -0.037 | -0.024 | 0.01 | -0.138 | -0.056 | -0.039 | -0.021 | -0.074 | 0.001
MAP2K1 (UniProt Q02750) | 0.02 | 0.028 | -0.05 | -0.018 | -0.053 | -0.011 | -0.049 | -0.005 | 0.005 | 0.009
KPNA4 (UniProt O00629) | 0.013 | 0.032 | -0.085 | -0.017 | -0.052 | -0.095 | -0.117 | 0 | 0.016 | 0.015
IRAK4 (UniProt Q9NWZ3) | -0.026 | -0.061 | -0.106 | 0.006 | 0.162 | -0.022 | 0.076 | 0.01 | 0.006 | -0.071
MAGI1 (UniProt Q96QZ7) | -0.013 | -0.064 | -0.019 | -0.017 | 0.021 | -0.007 | 0.012 | 0.024 | 0.059 | -0.009
IPO11 isoform 2 (UniProt Q9UI26) | 0.048 | -0.02 | -0.006 | -0.043 | 0.01 | -0.013 | -0.053 | -0.03 | -0.004 | 0.012
IPO9 (UniProt Q96P70) | 0.036 | -0.13 | -0.08 | -0.02 | 0.034 | -0.106 | -0.051 | -0.136 | 0.056 | 0
MFGE8 (UniProt Q08431) | -0.171 | -0.013 | 0.034 | 0.08 | 0.066 | 0.099 | -0.043 | -0.018 | 0.037 | -0.023
IK (UniProt Q13123) | -0.006 | -0.037 | 0.108 | 0.05 | -0.036 | 0.013 | 0.198 | -0.059 | 0.197 | 0.002
LAMP2 (UniProt P13473) | 0.078 | 0.123 | 0.056 | -0.061 | 0.105 | -0.047 | -0.055 | -0.088 | -0.026 | 0.062
KIF3B (UniProt O15066) | -0.068 | 0.005 | -0.011 | 0.002 | 0.069 | 0.028 | -0.189 | -0.063 | 0.034 | -0.043
LDAH isoform 2 (UniProt Q9H6V9) | 0.092 | 0.035 | -0.139 | -0.03 | -0.001 | -0.09 | -0.004 | -0.043 | 0.04 | -0.063
LEO1 (UniProt Q8WVC0) | -0.047 | -0.085 | -0.137 | 0.061 | -0.039 | -0.211 | -0.151 | -0.055 | -0.033 | -0.082
MCUR1 (UniProt Q96AQ8) | -0.002 | 0.053 | -0.035 | 0.014 | 0.014 | -0.047 | -0.038 | 0.014 | -0.009 | -0.028
